PubChem BioAssay AID602250 (The Scripps Research Institute Molecular Screening Center, 2012)
Screen size: about 360,000 compounds; about 2,200 (0.61%) were called active. What follows is part of a selection rich in actives, with near analogues and random picks from the rest. A number with no mark means an inactive call.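 How the source made its calls: active means inhibition above a per-plate cutoff, the plate's mean sample inhibition plus 3 SD (cut at about 24% in these data); inactive means the rest.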

Assay: calcium signal blockers in parental CHO-K1 cells – cell-based, Fluo-8 calcium fluorescence, full deck, 1536-well, counter-screen for M1 antagonist project, primary screen (AID 602250);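 further: 0% = DMSO plus EC80 ATP and 100% = DMSO alone without ATP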
Conditions: ATP-induced calcium, Fluo-8 fluorescence, at 3 µM, hits give high values

SMILES	inhibition
CCC(=O)N1Cc2cc(C(=O)NCc3cccc(F)c3)nc(-c3cccc(C4=CCCC4)c3)c2[C@H]1CCO	-1.18%
COC(=O)C1=C(N)Oc2cc(C)oc(=O)c2C1c1cccnc1 (stereo not drawn)	-3.67%
O=C(NCCN=C1NS(=O)(=O)c2ccccc21)c1ccc(S(=O)(=O)N2CCOCC2)cc1	2.91%
COC(=O)c1ccc(C(=O)NC2CC(C)(C)Cc3c2cnn3-c2ccc(F)cc2)nc1 (stereo not drawn)	-7.53%
Cn1nccc1C(=O)NC1CCCc2c1cnn2-c1ccccc1F (stereo not drawn)	26.9% (active)
O=C(C1CCCO1)N1CCN(S(=O)(=O)c2ccc(Br)cc2)CC1 (stereo not drawn)	5.99%
O=C(C1CCCN(S(=O)(=O)c2ccccc2)C1)N1CCN(c2ccc(F)cc2)CC1 (stereo not drawn)	-2.45%
O=C(c1ccc(F)cc1)N1CCC(n2nnc3ccccc32)CC1	5.53%
OC(COc1ccccc1)CN1CCN(c2cccc(Cl)c2)CC1 (stereo not drawn)	-14.9%
NS(=O)(=O)c1ccc(NC(=O)COC(=O)C2(c3ccc(F)cc3)CCCC2)cc1	31.1% (active)
CCSc1nc2c(c(=O)[nH]1)C(c1cccnc1)C(C(=O)OC(C)C)=C(C)N2 (stereo not drawn)	25.5% (active)
O=C(NCC(=O)N1CCC2(CC1)NCCc1[nH]cnc12)c1ccc(Br)cc1	-11.4%
O=S(=O)(c1cccc(S(=O)(=O)N2CCC(n3nnc4ccccc43)CC2)c1)N1CCCCC1	25.7% (active)
CC(C)C(=O)Nc1ccc2c3c(cccc13)CC2	-5.37%
O=C(CNS(=O)(=O)c1ccccc1)NCC(=O)OCc1ccccc1F	-0.17%
CC(C)C1C(=O)N(Cc2cn(CCC3OCCO3)nn2)CCS(=O)(=O)N1Cc1ccc(-c2ccccc2C(F)(F)F)cc1 (stereo not drawn)	-1.16%
O=C(CC(O)(C(F)(F)F)C(F)(F)F)Nc1ccc(Cl)c(Cl)c1	42.9% (active)
O=C1NC(=O)C2C1C(c1ccc([N+](=O)[O-])cc1)=NN2Cc1ccccc1 (stereo not drawn)	-6.56%
Cc1ccc(S(=O)(=O)c2ccc(Cl)cc2)cc1S(=O)(=O)NC(C(=O)O)C(C)C (stereo not drawn)	-0.98%
CCCCNC(=O)CSc1nc2ccc(NC(=O)CSc3nnc(N)s3)cc2s1	-6.75%
CCOc1ccccc1N1C(=O)CC(Sc2nccc(C)n2)C1=O (stereo not drawn)	-15.2%
COC(=O)c1ccc(CN2CCCC(C(=O)Nc3cccc(-n4cnnn4)c3)C2)cc1 (stereo not drawn)	0.04%
Cc1nn(Cc2ccccc2)c(C)c1C(=O)N1CCN(CC(=O)Nc2ccccc2Cl)CC1	23.9% (active)
CCc1ccc2oc(=O)cc(CN3CCCCC3C)c2c1 (stereo not drawn)	-11.8%

SMILES	inhibition
O=S(=O)(NC1CCCCC1N1CCC(O)CC1)c1ccc(Cl)cc1 (stereo not drawn)	-4.04%
COc1cc(S(=O)(=O)N2CCOCC2)ccc1NC(=O)COc1ccc(N(C)S(=O)(=O)c2ccc(C)cc2)cc1	-12%
O=C(NNC(=S)NCc1ccccc1)c1ccc(OC(F)F)cc1	-9.25%
O=C(Nc1ccc2ccccc2c1)Nc1ccc2snnc2c1	32.6% (active)
COc1ccc(C)c(Cn2c(-c3nonc3N)nc3ccccc32)c1	-35.1%
Cc1cccn2c(=O)c3cc(C#N)c(=NC(=O)c4cccnc4)n(CC4CCCO4)c3nc12 (stereo not drawn)	20.6%
COc1cc(C(=O)NCc2cc3cc(Cl)ccc3n2C)cc(OC)c1OC	-7.3%
Cc1ccc(CNC(=O)CCNS(=O)(=O)c2cccc3nonc23)cc1	-10.2%
Cc1ccc(C)c(NC(=O)C2Cc3ccccc3CN2C(=O)OCc2ccccc2)c1 (stereo not drawn)	-8.92%
O=C(Cc1ccc([N+](=O)[O-])cc1)Nc1ccc(C(=O)N2CCOCC2)cc1	-11.3%
COc1ccc(C(=O)OCC(=O)Nc2cccc(C(C)=O)c2)cc1OC	-4.37%
CC(NC(=S)Nc1ccc(S(N)(=O)=O)cc1)c1ccc2c(c1)OCO2 (stereo not drawn)	9.71%
O=C(Nc1ccc(Cl)cc1)c1csc([C@H]2C[C@H](O)[C@@H](CO)O2)n1	20.1%
CC(=O)c1ccc(NC(=O)C2CCCN2S(=O)(=O)c2cccs2)cc1 (stereo not drawn)	24% (active)
CCC1=NN(C(=O)Cc2ccc([N+](=O)[O-])cc2)C(O)(c2ccc(Br)cc2)C1 (stereo not drawn)	-13.2%
O=c1cc(CN2CCN(S(=O)(=O)/C=C/c3ccccc3)CC2)c2ccc(O)cc2o1	6.97%
O=C(/C=C(O)/C=C/c1ccc(O)cc1)/C=C/c1ccc(O)cc1	31.8% (active)
CCN1N=C(c2ccccc2)CCC1=O	-1.49%
CCCCC(=O)NNC(=S)NC(=O)C(c1ccccc1)c1ccccc1	61.1% (active)
CCc1ccccc1NC(=O)CN1CCN(C(=O)c2cc(C3CC3)nn2-c2ccccc2)CC1	-11.2%
CC(NC(=O)CNC(=O)Cc1cccc2ccccc12)c1ccc(S(N)(=O)=O)cc1 (stereo not drawn)	4.92%
Cc1cc(=O)oc2c(C)c(OCC(=O)NCCN3CCOCC3)ccc12	-7.03%
CCSc1nc(O)c(C(c2cccc(OC)c2)c2c(O)nc(SCC)[nH]c2=O)c(=O)[nH]1	-3.25%
COc1ccc(OC)c(Nc2nc3ccccc3n3cnnc23)c1	-12.2%
